Measured values taken from PubChem BioAssay AID1159580 (chemical genetic matrix, 2015).
In all, about 5,500 compounds went through this assay and about 2,000 (36%) were called active. Not shown: some 18% with an inconclusive outcome. No stated cut-off is given here; in the data, active means normalized growth mostly below about 0.91 (no sharp cut-off); inconclusive means no clear call, values can overlap the other calls; inactive means mostly above about 0.92. The list shows a part of the results.

Experiment: chemical genetic growth profiling, strain panel (AID 1159580);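 further: tested at 20 µM; growth read once vehicle control cultures reached saturation at 30 °C; 1 = growth at the plate median or of vehicle wells; lower values mean less growth of the strain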
Settings: growth OD

Measured: normalized growth

CCCCCC(=O)O[C@]1(C(C)=O)CCC2C3CCC4=CC(=O)CC[C@]4(C)C3CC[C@@]21C (some centres undefined)
inactive: S. cerevisiae deletion strains, locus YJR066W, strain TOR1, active compounds read low 0.939 | S. cerevisiae deletion strains, locus YKL009W, strain mrt4, active compounds read low 1.01 | S. cerevisiae deletion strains, locus YKL068W, active compounds read low 1 | S. cerevisiae deletion strains, locus YKL085W, strain MDH1 (second series), active compounds read low 1.01 | S. cerevisiae deletion strains, locus YKL085W, strain MDH1, active compounds read low 1.01 | S. cerevisiae deletion strains, locus YKL160W, strain elf1, active compounds read low 0.998 | S. cerevisiae deletion strains, locus YKL190W, strain CNB1, active compounds read low 1.01 | S. cerevisiae deletion strains, locus YKR001C, strain vps1, active compounds read low 1.01 | S. cerevisiae deletion strains, locus YKR026C, strain gcn3, active compounds read low 1 | S. cerevisiae deletion strains, locus YKR091W, strain srl3, active compounds read low 0.99 | S. cerevisiae deletion strains, locus YLL001W, strain dnm1, active compounds read low 1 | S. cerevisiae deletion strains, locus YLL026W, active compounds read low 1.01 | S. cerevisiae deletion strains, locus YLL041C, strain sdh2, active compounds read low 0.99 | S. cerevisiae deletion strains, locus YLR027C, strain aat2, active compounds read low 1 | S. cerevisiae deletion strains, locus YLR039C, strain RIC1, active compounds read low 1.02 | S. cerevisiae deletion strains, locus YLR058C, strain SHM2, active compounds read low 1.02 | S. cerevisiae deletion strains, locus YLR102C, strain apc9, active compounds read low 1.01 | S. cerevisiae deletion strains, locus YLR113W, strain HOG1, active compounds read low 0.988 | S. cerevisiae deletion strains, locus YLR221C, strain rsa3, active compounds read low 0.999 | S. cerevisiae deletion strains, locus YLR258W, strain gsy2, active compounds read low 1 | S. cerevisiae deletion strains, locus YLR262C, strain YPT6 (second series), active compounds read low 1.02 | S. cerevisiae deletion strains, locus YLR262C, strain YPT6, active compounds read low 1.09 | S. cerevisiae deletion strains, locus YLR268W, strain sec22, active compounds read low 1.02 | S. cerevisiae deletion strains, locus YLR320W, strain mms22, active compounds read low 1.01 | S. cerevisiae deletion strains, locus YLR330W, strain CHS5, active compounds read low 1.01 | S. cerevisiae deletion strains, locus YLR342W, strain FKS1 (second series), active compounds read low 0.997 | S. cerevisiae deletion strains, locus YLR342W, strain FKS1, active compounds read low 0.996 | S. cerevisiae deletion strains, locus YLR357W, strain rsc2, active compounds read low 1.01 | S. cerevisiae deletion strains, locus YLR370C, strain arc18, active compounds read low 0.998 | S. cerevisiae deletion strains, locus YLR371W, strain rom2, active compounds read low 1.01 | S. cerevisiae deletion strains, locus YLR384C, strain iki3, active compounds read low 0.996 | S. cerevisiae deletion strains, locus YLR418C, strain cdc73, active compounds read low 1.01 | S. cerevisiae deletion strains, locus YML016C, strain PPZ1, active compounds read low 1 | S. cerevisiae deletion strains, locus YML032C, strain rad52, active compounds read low 1.01 | S. cerevisiae deletion strains, locus YML120C, strain ndi1, active compounds read low 1 | S. cerevisiae deletion strains, locus YML124C, strain tub3, active compounds read low 1 | S. cerevisiae deletion strains, locus YMR058W, strain fet3, active compounds read low 1.01 | S. cerevisiae deletion strains, locus YMR078C, strain ctf18, active compounds read low 1.01 | S. cerevisiae deletion strains, locus YMR125W, strain sto1, active compounds read low 1.01 | S. cerevisiae deletion strains, locus YMR129W, active compounds read low 1 | S. cerevisiae deletion strains, locus YMR205C, strain PFK2, active compounds read low 0.973 | S. cerevisiae deletion strains, locus YMR223W, strain ubp8, active compounds read low 1.01 | S. cerevisiae deletion strains, locus YMR231W, strain pep5, active compounds read low 1 | S. cerevisiae deletion strains, locus YMR307W, strain GAS1, active compounds read low 1.1 | S. cerevisiae deletion strains, locus YNL067W, strain RPL9B, active compounds read low 0.998 | S. cerevisiae deletion strains, locus YNL071W, strain lat1, active compounds read low 1 | S. cerevisiae deletion strains, locus YNL128W, strain TEP1, active compounds read low 1.02 | S. cerevisiae deletion strains, locus YNL183C, strain NPR1, active compounds read low 0.965 | S. cerevisiae deletion strains, locus YNL209W, strain ssb2, active compounds read low 1 | S. cerevisiae deletion strains, locus YNL233W, strain BNI4, active compounds read low 1.03 | S. cerevisiae deletion strains, locus YNL248C, strain rpa49, active compounds read low 1 | S. cerevisiae deletion strains, locus YNL250W, strain rad50, active compounds read low 1.01 | S. cerevisiae deletion strains, locus YNL271C, strain bni1, active compounds read low 1.02 | S. cerevisiae deletion strains, locus YNL298W, strain CLA4, active compounds read low 1.02 | S. cerevisiae deletion strains, locus YNL307C, strain MCK1, active compounds read low 1.01 | S. cerevisiae deletion strains, locus YNL322C, strain KRE1 (second series), active compounds read low 0.999 | S. cerevisiae deletion strains, locus YNL322C, strain KRE1, active compounds read low 1.01 | S. cerevisiae deletion strains, locus YNR049C, strain mso1, active compounds read low 1 | S. cerevisiae deletion strains, locus YNR052C, strain pop2, active compounds read low 1.02 | S. cerevisiae deletion strains, locus YOL012C, strain htz1 1.02 | S. cerevisiae deletion strains, locus YOL147C, strain pex11, active compounds read low 1 | S. cerevisiae deletion strains, locus YOR001W, strain rrp6, active compounds read low 1.01 | S. cerevisiae deletion strains, locus YOR061W, strain CKA2, active compounds read low 1 | S. cerevisiae deletion strains, locus YOR069W, strain VPS5, active compounds read low 1.01 | S. cerevisiae deletion strains, locus YOR070C, strain gyp1, active compounds read low 1 | S. cerevisiae deletion strains, locus YOR080W, strain dia2, active compounds read low 1 | S. cerevisiae deletion strains, locus YOR083W, strain WHI5, active compounds read low 0.997 | S. cerevisiae deletion strains, locus YOR106W, strain vam3, active compounds read low 1.01 | S. cerevisiae deletion strains, locus YOR136W, strain idh2, active compounds read low 1.02 | S. cerevisiae deletion strains, locus YOR144C, strain elg1, active compounds read low 1.01 | S. cerevisiae deletion strains, locus YOR184W, strain ser1, active compounds read low 0.969 | S. cerevisiae deletion strains, locus YOR231W, strain MKK1, active compounds read low 0.976 | S. cerevisiae deletion strains, locus YOR265W, strain rbl2, active compounds read low 0.998 | S. cerevisiae deletion strains, locus YOR270C, strain vph1, active compounds read low 1.04 | S. cerevisiae deletion strains, locus YOR290C, strain snf2, active compounds read low 0.959 | S. cerevisiae deletion strains, locus YOR316C, strain cot1, active compounds read low 1.01 | S. cerevisiae deletion strains, locus YPL051W, strain arl3, active compounds read low 1.01 | S. cerevisiae deletion strains, locus YPL055C, strain LGE1, active compounds read low 1.01 | S. cerevisiae deletion strains, locus YPL078C, strain atp4, active compounds read low 1.01 | S. cerevisiae deletion strains, locus YPL106C, strain sse1, active compounds read low 0.986 | S. cerevisiae deletion strains, locus YPL240C, strain hsp82, active compounds read low 0.991 | S. cerevisiae deletion strains, locus YPL241C, strain CIN2, active compounds read low 1 | S. cerevisiae deletion strains, locus YPL256C, strain CLN2, active compounds read low 0.958 | S. cerevisiae deletion strains, locus YPR119W, strain clb2, active compounds read low 1.01 | S. cerevisiae deletion strains, locus YPR141C, strain kar3, active compounds read low 1.01 | S. cerevisiae deletion strains, locus YPR163C, strain tif3, active compounds read low 1.01 | S. cerevisiae deletion strains, locus YPR167C, strain met16, active compounds read low 1.01 | S. cerevisiae deletion strains, strain wtn01, active compounds read low 1.01 | S. cerevisiae strains, strain wild type, active compounds read low 1.01
